# Experimental data published in ChEMBL document CHEMBL3988442, “University of Dundee, Small-Polar-MMV Screening Library” (2021).
# For some of these results: Results with a measured potency or affinity are listed apart.
# What was measured:
# Set-up in all cases: scale not given: direction of the effect not stated beside the values
# [1] = target: Protein translocase subunit SecA (Escherichia coli (strain K12)) (UniProt P10408); experiment: Assay to Identify E. coli SecA ATPase Inhibitors; assay type: functional; details: 30 µM
# [2] = target: T1, Ubiquitin-activating enzyme e1, putative (Leishmania donovani (strain BPK282A1)) (UniProt E9BSI1); experiment: Leishmania donovani Ubiquitin Activating Enzyme (LdE1); assay type: functional; details: 30 µM
# T1 sequence (whole entry): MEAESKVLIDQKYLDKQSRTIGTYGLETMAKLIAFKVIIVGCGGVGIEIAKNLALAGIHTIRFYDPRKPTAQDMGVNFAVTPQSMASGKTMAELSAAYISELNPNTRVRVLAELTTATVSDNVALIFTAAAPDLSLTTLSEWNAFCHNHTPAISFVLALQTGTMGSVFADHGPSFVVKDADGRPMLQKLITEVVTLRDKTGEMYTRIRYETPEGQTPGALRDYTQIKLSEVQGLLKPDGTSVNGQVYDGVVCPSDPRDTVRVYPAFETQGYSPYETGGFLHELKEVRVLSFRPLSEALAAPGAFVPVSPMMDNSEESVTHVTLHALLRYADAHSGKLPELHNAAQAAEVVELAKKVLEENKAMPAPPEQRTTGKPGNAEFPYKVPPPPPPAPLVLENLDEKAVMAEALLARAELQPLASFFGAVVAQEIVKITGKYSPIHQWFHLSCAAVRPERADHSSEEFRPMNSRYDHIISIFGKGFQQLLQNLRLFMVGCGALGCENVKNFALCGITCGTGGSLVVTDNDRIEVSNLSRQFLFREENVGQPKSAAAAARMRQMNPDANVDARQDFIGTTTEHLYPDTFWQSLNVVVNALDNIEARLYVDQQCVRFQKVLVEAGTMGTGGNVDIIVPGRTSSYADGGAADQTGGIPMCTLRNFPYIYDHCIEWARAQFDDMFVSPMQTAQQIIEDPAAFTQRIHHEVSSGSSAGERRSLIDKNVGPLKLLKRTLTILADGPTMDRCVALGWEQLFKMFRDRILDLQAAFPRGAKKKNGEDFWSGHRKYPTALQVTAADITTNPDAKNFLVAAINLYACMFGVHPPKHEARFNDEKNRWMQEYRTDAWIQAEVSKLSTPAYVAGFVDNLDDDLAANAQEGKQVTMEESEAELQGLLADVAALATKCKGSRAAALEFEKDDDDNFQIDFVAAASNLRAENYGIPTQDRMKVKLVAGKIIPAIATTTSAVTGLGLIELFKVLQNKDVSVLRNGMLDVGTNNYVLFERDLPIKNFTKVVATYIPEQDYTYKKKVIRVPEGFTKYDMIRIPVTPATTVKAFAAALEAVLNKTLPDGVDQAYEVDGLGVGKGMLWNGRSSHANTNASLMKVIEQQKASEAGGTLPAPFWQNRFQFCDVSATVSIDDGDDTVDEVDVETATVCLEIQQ
# [3] = target: AMP-activated protein kinase, AMPK (Homo sapiens) (UniProt P54646+O43741+P54619+Q9UGJ0+Q9Y478+Q13131+Q9UGI9); experiment: AMP-dependent Kinase enzyme assay. An in vitro enzyme assay that detects ADP turnover that is directly proportional to AMPK activity. This uses naive AMPK that is activated during the assay with MK-8722; assay type: functional; details: 30 µM
# [4] = target: Sialic acid-binding Ig-like lectin 9 (Homo sapiens) (UniProt Q9Y336); experiment: Hs-Siglec9 ALPHAscreen SOP 20170721; details: 10 µM
# Trypanosoma cruzi = experiment: Trypanosoma cruzi phosphomannomutase and mannose-1-phosphate guanylyltransferase assay; assay type: functional; details: 10 µM
# [5] = target: T2, Arginase-2, mitochondrial (Homo sapiens) (UniProt P78540); experiment: in vitro enzyme assay to detect the production of urea directly proportional to the activity of Arginase II; assay type: functional; details: 33.3 µM; further: in the data most compounds retested in dose-response had high values
# T2 sequence (whole entry): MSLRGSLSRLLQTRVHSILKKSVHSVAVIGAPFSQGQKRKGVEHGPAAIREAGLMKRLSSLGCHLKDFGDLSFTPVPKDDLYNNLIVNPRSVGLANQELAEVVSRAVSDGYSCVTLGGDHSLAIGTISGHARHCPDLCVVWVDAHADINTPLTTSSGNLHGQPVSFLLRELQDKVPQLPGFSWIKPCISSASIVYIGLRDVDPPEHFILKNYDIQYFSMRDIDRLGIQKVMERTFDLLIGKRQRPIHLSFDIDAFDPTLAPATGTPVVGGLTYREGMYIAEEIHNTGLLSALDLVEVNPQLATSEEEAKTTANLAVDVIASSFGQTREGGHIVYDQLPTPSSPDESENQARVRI
# [6] = target: T3, Proteasome subunit beta (Trypanosoma cruzi) (UniProt O96673); experiment: Trypanosoma cruzi proteasome chymotrypsin-like activity (TcProtChymo) assay.; further: in the data most compounds retested in dose-response had high values; assay type: functional; details: 9.37 µM
# T3 sequence (whole entry): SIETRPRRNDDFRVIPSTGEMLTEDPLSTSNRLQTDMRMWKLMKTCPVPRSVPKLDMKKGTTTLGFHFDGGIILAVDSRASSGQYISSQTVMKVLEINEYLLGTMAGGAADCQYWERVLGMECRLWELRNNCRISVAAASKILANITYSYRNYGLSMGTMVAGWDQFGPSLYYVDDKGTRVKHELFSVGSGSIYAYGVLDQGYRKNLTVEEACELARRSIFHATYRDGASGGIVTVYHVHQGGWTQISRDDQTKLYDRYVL
# Homo sapiens = species: Homo sapiens; experiment: To identify inhibition of the IFN signalling (Jak-Stat) pathway via expression of an eGFP reporter gene under the control of an IFN-stimulated response element (ISRE) containing MxA promoter.; assay type: functional; details: 30 µM
# [7] = target: T4, Tyrosyl-tRNA synthetase, putative (Trypanosoma cruzi (strain CL Brener)) (UniProt Q4DSP6); experiment: Trypanosoma cruzi tyrosyl tRNA synthetase (TcYRS) _High Tyrosine SOP; assay type: functional; details: 30 µM; further: in the data most compounds retested in dose-response had high values
# T4 sequence (whole entry): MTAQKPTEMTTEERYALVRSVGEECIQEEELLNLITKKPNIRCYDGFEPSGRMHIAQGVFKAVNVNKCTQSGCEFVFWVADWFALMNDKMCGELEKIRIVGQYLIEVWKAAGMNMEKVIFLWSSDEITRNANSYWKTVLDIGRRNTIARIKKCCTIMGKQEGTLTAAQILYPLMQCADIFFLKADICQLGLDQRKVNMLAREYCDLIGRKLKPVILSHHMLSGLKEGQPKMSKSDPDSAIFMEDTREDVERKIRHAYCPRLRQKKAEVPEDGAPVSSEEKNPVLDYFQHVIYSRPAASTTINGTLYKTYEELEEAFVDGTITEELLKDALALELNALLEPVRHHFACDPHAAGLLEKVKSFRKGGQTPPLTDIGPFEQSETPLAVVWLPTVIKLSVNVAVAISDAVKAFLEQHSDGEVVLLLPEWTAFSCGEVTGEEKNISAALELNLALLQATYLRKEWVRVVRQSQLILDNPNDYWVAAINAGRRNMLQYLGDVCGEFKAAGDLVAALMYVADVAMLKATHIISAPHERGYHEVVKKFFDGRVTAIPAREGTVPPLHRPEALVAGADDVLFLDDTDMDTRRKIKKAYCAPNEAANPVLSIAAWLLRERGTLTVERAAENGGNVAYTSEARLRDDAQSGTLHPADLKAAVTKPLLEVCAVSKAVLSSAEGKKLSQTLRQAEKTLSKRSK
# [8] = target: T4, Tyrosyl-tRNA synthetase, putative (Trypanosoma cruzi (strain CL Brener)); experiment: Trypanosoma cruzi tyrosyl tRNA synthetase (TcYRS) SOP; assay type: functional; details: 30 µM
# [9] = target: Chromo domain-containing protein 1 (Saccharomyces cerevisiae (strain ATCC 204508 / S288c) (Baker's yeast)) (UniProt P32657); experiment: ScCHD-1 Enzyme Inhibition Assay; assay type: functional; details: 30 µM; further: in the data most compounds retested in dose-response had high values
# Chain of Chromo domain-containing protein 1 (Saccharomyces cerevisiae (strain ATCC 204508 / S288c) (Baker's yeast)) (P32657 whole entry, the tested form may be a part): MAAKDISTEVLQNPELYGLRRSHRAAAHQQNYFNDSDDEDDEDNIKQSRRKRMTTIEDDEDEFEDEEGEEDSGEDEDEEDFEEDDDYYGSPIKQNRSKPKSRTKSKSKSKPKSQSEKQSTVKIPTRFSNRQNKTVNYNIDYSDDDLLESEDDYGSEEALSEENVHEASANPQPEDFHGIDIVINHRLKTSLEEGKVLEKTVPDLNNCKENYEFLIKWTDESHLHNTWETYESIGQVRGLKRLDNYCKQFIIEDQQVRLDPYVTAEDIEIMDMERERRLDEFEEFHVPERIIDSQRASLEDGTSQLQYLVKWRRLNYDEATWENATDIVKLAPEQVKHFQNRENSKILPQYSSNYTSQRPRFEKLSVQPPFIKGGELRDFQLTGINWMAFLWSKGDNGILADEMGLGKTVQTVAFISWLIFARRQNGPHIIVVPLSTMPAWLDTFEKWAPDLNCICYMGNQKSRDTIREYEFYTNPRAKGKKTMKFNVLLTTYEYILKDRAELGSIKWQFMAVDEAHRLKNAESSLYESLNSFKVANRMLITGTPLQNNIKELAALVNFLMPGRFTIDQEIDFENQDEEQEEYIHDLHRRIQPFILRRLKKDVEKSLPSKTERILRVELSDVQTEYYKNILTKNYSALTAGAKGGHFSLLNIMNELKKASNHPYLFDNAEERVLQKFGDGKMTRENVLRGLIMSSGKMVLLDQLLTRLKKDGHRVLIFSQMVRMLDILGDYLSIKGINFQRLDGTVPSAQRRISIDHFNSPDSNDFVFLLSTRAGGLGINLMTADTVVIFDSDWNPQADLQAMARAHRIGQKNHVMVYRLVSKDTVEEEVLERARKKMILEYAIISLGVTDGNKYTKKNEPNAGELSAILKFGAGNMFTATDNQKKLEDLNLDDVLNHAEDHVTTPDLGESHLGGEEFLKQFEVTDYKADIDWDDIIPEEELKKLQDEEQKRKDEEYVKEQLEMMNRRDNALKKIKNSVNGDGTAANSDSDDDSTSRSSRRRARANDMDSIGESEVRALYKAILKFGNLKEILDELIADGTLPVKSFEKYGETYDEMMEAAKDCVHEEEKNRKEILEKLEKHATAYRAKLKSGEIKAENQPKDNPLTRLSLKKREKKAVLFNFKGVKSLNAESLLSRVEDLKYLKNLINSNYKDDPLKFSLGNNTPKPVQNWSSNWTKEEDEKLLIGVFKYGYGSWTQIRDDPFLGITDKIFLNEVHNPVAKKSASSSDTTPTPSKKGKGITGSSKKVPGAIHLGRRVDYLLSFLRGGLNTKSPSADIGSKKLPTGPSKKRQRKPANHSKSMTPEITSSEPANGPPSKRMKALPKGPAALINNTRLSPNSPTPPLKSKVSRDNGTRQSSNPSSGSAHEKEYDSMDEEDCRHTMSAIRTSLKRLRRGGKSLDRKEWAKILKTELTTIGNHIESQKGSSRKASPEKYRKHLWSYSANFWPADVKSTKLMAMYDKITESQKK
# Chain of Sialic acid-binding Ig-like lectin 9 (Homo sapiens) (Q9Y336 whole entry): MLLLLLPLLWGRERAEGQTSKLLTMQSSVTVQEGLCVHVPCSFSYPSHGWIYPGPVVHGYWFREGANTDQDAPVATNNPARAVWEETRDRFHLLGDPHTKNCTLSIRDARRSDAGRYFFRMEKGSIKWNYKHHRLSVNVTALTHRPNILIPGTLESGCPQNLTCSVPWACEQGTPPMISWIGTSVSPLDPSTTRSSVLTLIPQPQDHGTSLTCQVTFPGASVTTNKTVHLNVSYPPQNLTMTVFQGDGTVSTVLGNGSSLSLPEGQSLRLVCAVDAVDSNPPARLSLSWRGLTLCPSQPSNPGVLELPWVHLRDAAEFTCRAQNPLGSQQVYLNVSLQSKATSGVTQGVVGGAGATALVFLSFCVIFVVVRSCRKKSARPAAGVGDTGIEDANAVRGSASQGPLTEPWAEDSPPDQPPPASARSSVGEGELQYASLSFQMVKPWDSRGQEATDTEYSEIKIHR
# Chain of Protein translocase subunit SecA (Escherichia coli (strain K12)) (P10408 whole entry): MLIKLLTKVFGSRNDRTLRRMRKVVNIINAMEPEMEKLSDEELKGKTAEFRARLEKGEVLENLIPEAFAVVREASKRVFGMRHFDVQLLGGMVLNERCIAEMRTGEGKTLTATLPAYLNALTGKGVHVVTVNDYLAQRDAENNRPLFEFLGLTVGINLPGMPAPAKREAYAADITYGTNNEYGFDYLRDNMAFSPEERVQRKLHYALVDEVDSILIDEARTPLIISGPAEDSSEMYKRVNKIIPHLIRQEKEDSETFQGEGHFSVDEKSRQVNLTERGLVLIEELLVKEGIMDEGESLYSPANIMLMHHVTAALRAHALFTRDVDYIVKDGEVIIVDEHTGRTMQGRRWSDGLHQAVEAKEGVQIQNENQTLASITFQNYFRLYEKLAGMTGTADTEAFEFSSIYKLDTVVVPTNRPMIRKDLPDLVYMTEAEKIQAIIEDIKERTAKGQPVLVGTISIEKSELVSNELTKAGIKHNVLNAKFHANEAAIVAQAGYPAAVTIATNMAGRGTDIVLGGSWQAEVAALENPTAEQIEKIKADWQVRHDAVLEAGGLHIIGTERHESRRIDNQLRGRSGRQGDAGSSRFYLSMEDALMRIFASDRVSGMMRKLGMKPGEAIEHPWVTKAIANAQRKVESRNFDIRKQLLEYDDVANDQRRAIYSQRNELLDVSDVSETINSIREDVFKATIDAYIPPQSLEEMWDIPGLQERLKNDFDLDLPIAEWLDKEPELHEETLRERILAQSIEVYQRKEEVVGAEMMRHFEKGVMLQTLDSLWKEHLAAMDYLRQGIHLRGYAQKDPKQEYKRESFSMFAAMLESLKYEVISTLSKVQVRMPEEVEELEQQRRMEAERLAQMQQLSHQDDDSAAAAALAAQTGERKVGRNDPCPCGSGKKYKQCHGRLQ
SMILES,Percent Effect [1],Percent Effect [2],Percent Effect [3],Percent Effect [4],Percent Effect (Trypanosoma cruzi),Percent Effect [5],Percent Effect [6],Percent Effect (Homo sapiens),Percent Effect [7],Percent Effect [8],Percent Effect [9]
COCC(O)CNC(=O)c1cnc(-c2ccccc2)nc1O (configuration not stated),2.38%,8.11%,-5.21%,5.6%,3.28%,-0.476%,8.97%,13.5%,8.99%,19.5%,-0.825%
CC(C(=O)NCCN1CCCCCC1)n1cncn1 (configuration not stated),-5.19%,13.2%,-5.03%,2.07%,4.76%,1.8%,3.98%,-5.88%,4.43%,13.6%,-5.88%
CC(C(=O)NCCOc1cccc(Cl)c1)n1cncn1 (configuration not stated),-1.19%,17.7%,-0.802%,-7.8%,2.55%,3.42%,7.94%,-10.4%,-2.46%,13.9%,-5.29%
CCN(CC(=O)NC)C(=O)Cc1nc(-c2ccco2)oc1C,-8.15%,5.33%,-6.53%,3.51%,0.876%,5.73%,16.9%,10.7%,8.2%,13.6%,-5.99%
Cc1nnc(NC(=O)NC2CCOc3ccccc32)s1 (configuration not stated),-3.11%,5.48%,-3.94%,7.64%,1.59%,-4.39%,12.8%,-9.09%,12.5%,23.5%,1.07%
C[S+]([O-])c1nncn1CC(=O)c1ccc(Cl)c(Cl)c1 (configuration not stated),-5.28%,8.11%,-4.71%,15.3%,5.57%,2.73%,4.38%,-5.62%,-4.3%,1.24%,-5.11%
C[C@@H]1CN(C(=O)c2cnc(C3CC3)nc2)CC[C@@]1(O)C1CCOCC1,-3.43%,10.8%,-4.34%,21.6%,4.44%,-8.57%,6.55%,-5.6%,4.76%,9.76%,-5.75%
CCc1nc(C2CCCN2C(=O)CCc2ccc3c(c2)OCO3)no1 (configuration not stated),-3.47%,-5.41%,2.98%,5.83%,3.62%,-3.14%,-6.46%,10.2%,1.98%,1.22%,10.8%
O=C(CO)N1C[C@H]2CC[C@@H]1CN(C1Cc3ccccc3C1)C2,-5.84%,5.41%,-17.8%,-1.59%,-1.86%,1.74%,5.75%,3.96%,1.07%,8.64%,-4.67%
O=C(CCCNC(=O)C1CC1)Nc1cnn(-c2ccccc2Cl)c1,-2.62%,5.41%,-9.02%,0.665%,7.33%,-3.51%,5.03%,-1.9%,5.94%,13.4%,-3.58%
CCCOc1cc(C)ccc1NC(=O)NCCC(=O)N(C)C,-4.1%,13.7%,-1.53%,-3%,-3.33%,4.09%,20.6%,10.2%,6.45%,15%,-2.56%
O=C(c1ccc[nH]1)N1C[C@H](OCc2cccnc2)[C@H]2COC[C@H]21,-4.86%,0%,2.4%,-3.13%,1.17%,-1.25%,12.3%,-27.9%,8.91%,-3.66%,-5.43%
Cc1ccc(C(=O)NCCS(C)(=O)=O)c(=O)[nH]1,-3.94%,16.2%,-7.64%,-5.87%,4.88%,10.4%,16.1%,7.03%,9.9%,15.8%,-5.72%
CCOC(=O)[C@]12CCCN(Cc3nccs3)C[C@H]1CN(C(C)=O)C2,-1.26%,5.2%,-1.96%,-4.79%,-9.17%,-0.645%,15.7%,7.39%,0%,6.41%,-6.7%
CC(C)C(=O)N1CCC(c2nc(O)cc(-c3ccncc3)n2)CC1,-5%,25.7%,5.51%,-2.98%,3.16%,-2.09%,10.9%,14.4%,5.38%,11.7%,-14.2%
CC(Cn1ccnc1)NC(=O)NCCc1ccc2c(c1)OCCO2 (configuration not stated),-3.57%,18.2%,-10.2%,-0.77%,-10.1%,0.712%,15.7%,31.7%,4.85%,2.44%,-8.39%
COc1ccccc1CC1CCCN(CC(=O)N2CCOCC2)C1 (configuration not stated),-0.695%,-7.79%,1.77%,6.99%,1.08%,2.32%,-1.54%,2.85%,-1.91%,0%,-10%
